Inconclusive results are not listed. Activity calls are given as the source filed them. Rule for the calls: active = hit-call score of the fitted dose curve at least 0.9, where 1 is the maximum; inconclusive = response in the unintended direction; inactive = score below 0.9.
molecular target: chimpanzee Androgen Receptor (AR), AR (gene 747460) (UniProt O97775); assay: NVS_NR_cAR: NovaScreen (NVS) Nuclear Receptor Binding Assay for chimpanzee Androgen Receptor (AR) (AID 2283346);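 note: radioligand displacement from AR measured by scintillation counting in a cell-free assay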
Method in brief: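 Cell-free radioligand displacement using receptor protein extracted from Sf9/Sf21 cells; bound radioligand measured by scintillation counting 72 hours after chemical dosing. Loss of signal versus DMSO baseline indicates binding; primary screen single-concentration in duplicate at 25 uM, actives followed in concentration series.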

chimpanzee Androgen Receptor (AR), AR (gene 747460), sequence (O97775 whole entry, looked up): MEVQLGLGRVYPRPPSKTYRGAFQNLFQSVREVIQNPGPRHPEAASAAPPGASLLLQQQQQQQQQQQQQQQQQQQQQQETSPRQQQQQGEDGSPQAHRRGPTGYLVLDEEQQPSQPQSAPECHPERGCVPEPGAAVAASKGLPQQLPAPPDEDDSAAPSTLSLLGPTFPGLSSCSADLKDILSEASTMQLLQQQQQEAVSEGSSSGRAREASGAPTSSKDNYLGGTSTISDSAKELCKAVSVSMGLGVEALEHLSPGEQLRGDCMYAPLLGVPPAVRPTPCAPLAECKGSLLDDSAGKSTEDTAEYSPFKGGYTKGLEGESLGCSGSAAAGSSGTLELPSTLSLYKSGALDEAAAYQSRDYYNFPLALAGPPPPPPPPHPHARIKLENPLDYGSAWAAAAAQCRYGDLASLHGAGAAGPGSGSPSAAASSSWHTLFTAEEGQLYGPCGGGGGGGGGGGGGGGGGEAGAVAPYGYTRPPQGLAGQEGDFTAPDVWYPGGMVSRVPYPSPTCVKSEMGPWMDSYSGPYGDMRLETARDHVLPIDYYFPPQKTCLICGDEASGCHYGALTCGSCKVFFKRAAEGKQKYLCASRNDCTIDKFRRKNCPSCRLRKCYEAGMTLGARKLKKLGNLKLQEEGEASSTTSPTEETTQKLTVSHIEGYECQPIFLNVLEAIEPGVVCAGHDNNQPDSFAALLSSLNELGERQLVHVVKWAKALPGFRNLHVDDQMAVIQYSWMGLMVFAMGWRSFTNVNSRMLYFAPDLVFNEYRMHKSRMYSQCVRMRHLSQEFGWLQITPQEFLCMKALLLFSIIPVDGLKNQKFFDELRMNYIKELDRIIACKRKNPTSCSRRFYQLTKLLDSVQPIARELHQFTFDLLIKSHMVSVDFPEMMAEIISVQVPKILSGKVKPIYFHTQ

AC50, active:
CCc1cc(C2=C(C(=O)O)N(c3ccccc3C(F)(F)F)S(=O)(=O)c3ccccc32)cc2c1OCO2 25 µM, CCCCC(CC)COP(=O)(OCC(CC)CCCC)OCC(CC)CCCC (configuration not stated) 18.1 µM, COC(=O)[C@H]1[C@H]2C[C@@H]3c4[nH]c5cc(OC)ccc5c4CCN3C[C@H]2C[C@@H](OC(=O)c2cc(OC)c(OC)c(OC)c2)[C@@H]1OC 19.2 µM

outcome, inactive:
CC(=O)CC(c1ccccc1)c1c(O)c2ccccc2oc1=O (configuration not stated), S=c1[nH]c2ccccc2s1

molecular target: Estrogen receptor (Homo sapiens) (UniProt P03372); assay: NVS_NR_hER: NovaScreen (NVS) Nuclear Receptor Binding Assay for human Estrogen Receptor (ER) (AID 2283348)
Method in brief: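 Cell-free radioligand binding with protein extracted from MCF7 cells; scintillation counting 18 hours after dosing. Loss of signal versus DMSO baseline read as displacement; primary single-concentration screen at 25 uM in duplicate, actives retested in concentration series.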

Estrogen receptor (Homo sapiens), sequence (P03372 whole entry, looked up, the tested form may be a part): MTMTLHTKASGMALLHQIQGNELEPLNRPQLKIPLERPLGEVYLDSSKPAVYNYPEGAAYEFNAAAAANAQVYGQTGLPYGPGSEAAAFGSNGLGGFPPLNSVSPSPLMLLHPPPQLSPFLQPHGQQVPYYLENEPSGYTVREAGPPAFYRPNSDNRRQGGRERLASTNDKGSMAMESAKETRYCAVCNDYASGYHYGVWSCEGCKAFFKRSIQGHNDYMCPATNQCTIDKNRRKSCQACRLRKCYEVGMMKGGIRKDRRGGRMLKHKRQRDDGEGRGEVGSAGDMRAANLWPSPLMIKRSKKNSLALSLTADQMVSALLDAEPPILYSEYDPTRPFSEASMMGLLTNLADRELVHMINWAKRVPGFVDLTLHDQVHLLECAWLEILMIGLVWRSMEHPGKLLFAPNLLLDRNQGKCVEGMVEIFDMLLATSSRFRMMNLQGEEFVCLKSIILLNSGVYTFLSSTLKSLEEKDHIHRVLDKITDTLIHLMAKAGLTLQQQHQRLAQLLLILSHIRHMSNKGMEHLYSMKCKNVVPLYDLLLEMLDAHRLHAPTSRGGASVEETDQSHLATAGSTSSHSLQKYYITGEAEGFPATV

outcome, inactive:
Nc1nc(=S)c2[nH]cnc2[nH]1, CC(C)OC(=O)C(C)(C)Oc1ccc(C(=O)c2ccc(Cl)cc2)cc1, CCC(C)N(C)C(=O)c1cc2ccccc2c(-c2ccccc2Cl)n1 (configuration not stated), Cc1ccc(C(C)(C)C)c(O)c1

molecular target: Estrogen receptor (Homo sapiens) (UniProt P03372); assay: OT_ER_ERaERa_1440: Odyssey Thera (OT) 24-hour HEK293T Protein-Complementation Assay for Estrogen Receptor-alpha/-alpha Homodimer (AID 2283349);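 note: hits raise fluorescence above DMSO for agonists and antagonists alike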
Method in brief: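 Readout is the rise in mean fluorescence from reporter fragment complementation when ERα LBD (aa 310-547) units dimerize in HEK293T cells. Measured 24 h after dosing and analysed as increase over DMSO control.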

outcome, inactive:
Nc1nc(=S)c2[nH]cnc2[nH]1, CC(C)OC(=O)C(C)(C)Oc1ccc(C(=O)c2ccc(Cl)cc2)cc1, O=C(O)CC(O)(CC(=O)O)C(=O)O, COc1ccc(C(=O)Nc2nc3ccccc3c(NCc3ccccc3)c2C#N)cc1, O=C(O)c1[nH]n(-c2ccc(S(=O)(=O)O)cc2)c(=O)c1N=Nc1ccc(S(=O)(=O)O)cc1, OCC(CO)n1cnc(-c2ccc(F)cc2)c1-c1ccnc(Oc2ccccc2)n1, COC(=O)CCC(=O)OC, CCCCCCCCCCCCCCCCO, O=C(NS(=O)(=O)/C=C/c1cccs1)c1ccc(F)cc1Br, CN(C)CCCN(C)CCCN(C)C, NC(=Nc1ccccc1)Nc1ccccc1, O=[Si]=O, CC(C)c1cccc(C(C)C)c1, CCCCCCC(CCCCCCCCCCC(=O)OCC(COC(C)=O)OC(C)=O)OC(C)=O (configuration not stated), Oc1ccc(O)cc1, CCC(C)N(C)C(=O)c1cc2ccccc2c(-c2ccccc2Cl)n1 (configuration not stated), O=C1CCCCC1, CCCCCCCC(=O)OC, c1ccc2occc2c1, CC1(C)C(=O)NC(=O)N1CO, Cc1ccc(C(C)(C)C)c(O)c1, CC1=C(C)S(=O)(=O)CCS1(=O)=O

AC50, active:
O=C(O)CN(CC(=O)O)CC(=O)O 10.9 µM

— PubChem BioAssay (EPA / NIEHS)
